From PubChem
This is a sample that favours compounds with a hit; in the whole collection about 21% have one here.
HCV inhibitor – qHTS Assay for Inhibitors of Hepatitis C Virus (HCV); AID 651820, 2012; hit rate 3.4% among 340,000; Potency, µM (doses to about 41.8 µM), actives largely listed as inhibitors; Huh7.5.1 HCVcc-Cre infection, luciferase reporter, 44 h
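1,000 cells/well; 4 h culture; + compound; + HCVcc-Cre (~0.5 moi); 44 h; luciferase substrate, RT 15 min; read 15 sec.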
Pf growth 48h – Primary qHTS for delayed death inhibitors of the malarial parasite plastid, 48 hour incubation; AID 504832, 2011; Potency, µM (series often up to 28.7 µM), actives largely listed as inhibitors; P. falciparum luciferase growth in erythrocytes, 48 h; hit rate 5.9% among 310,000
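Luciferase-expressing parasites in RBCs, 2% Hct / 0.1% parasitemia final; RPMI 1640 + 0.5% Albumax; 37 C, 5% CO2, one generation; luminescence read-out, lower signal = inhibition.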
HCMV antiviral – qHTS Assay for inhibitors of the human cytomegalovirus (HCMV). HFF cells, HCMV-luciferase reporter, 72 h; stronger effect = lower value. activity change, negative = inhibition, % at 57.5 µM. AID 1259415, 2018. hit rate 4.5% among 410,000; in the data active = activity change below about -60%; inconclusive = no clear call, values can overlap the other calls; inactive = above about -39%
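Screen run at 2 compound doses on HFFs infected with reporter HCMV, MOI 1 PFU/cell. Luciferase activity from cell lysates at 72 h post infection gave inhibition relative to buffer-only and Salinomycin wells.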
Cycloheximide cs – Cycloheximide Counterscreen for Small Molecule Inhibitors of Shiga Toxin; cell reporter, cycloheximide protein synthesis inhibition counterscreen; max response, %; hit rate 12% among 300,000; in the data active = max response mostly above about 13%, no sharp cut-off; inactive = mostly below about 14%; also: read at 38.3 µM for the half of the compounds with a filed dose
Pf growth 96h – Primary qHTS for delayed death inhibitors of the malarial parasite plastid, 96 hour incubation; P. falciparum luciferase reporter growth, 96 h; Potency, µM (highest dose often 28.7 µM), usual class: inhibitors; hit rate 6.9% among 320,000
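Compounds incubated with erythrocytes infected by luciferase-expressing P. falciparum (2% hematocrit, 0.05% parasitemia final) for 96 hours, 37 C in 5% CO2. Growth inhibition scored as decreased luciferase luminescence.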
Shiga inhibitor – A qHTS for Small Molecule Inhibitors of Shiga Toxin | inhibition, % at 38.7 µM | hit rate 9.2% among 290,000 | Vero cells, Shiga toxin protein synthesis inhibition reporter; in the data active = inhibition mostly above about 28%, no sharp cut-off; inactive = mostly below about 43%
A number is an active result; - = inactive; ? = inconclusive; . = not tested or not shown. Unless noted, calls follow the shape of the dose curve; as a rule, active = well fitted inhibition curve with a large enough effect; inconclusive = small, poorly fitted or top-dose-only effect, or another doubt; inactive = no such curve, though single readings can be large or run the other way.

SMILES | HCV inhibitor | Pf growth 48h | HCMV antiviral | Cycloheximide cs | Pf growth 96h | Shiga inhibitor
CCOc1ccc(C(=O)NCCc2sc(-c3ccc(OC)c(OC)c3)nc2C)cc1 | . | . | - | . | . | .
CCOC(=O)c1c(C)[nH]c(C)c1S(=O)(=O)N(C)CC(=O)Nc1cccc(Cl)c1C | . | . | - | . | . | .
COc1ccc(/C=N/Nc2cc(C)nc(-n3nc(C)cc3C)n2)cc1 | ? | 1.5µM | -99 | - | ? | -
CCOc1ccc(NC(=O)Cc2ccc(NC(=O)N3CCCCc4ccccc43)cc2)cc1 | . | . | - | . | . | .
Cc1ccccc1-c1ncc(CN2CCN(C3CCCCC3)C(CCO)C2)cn1 (centres undefined) | - | - | - | 22 | - | -
O=c1[nH]c(C2CCN(S(=O)(=O)c3ccccc3F)CC2)nc2c1nnn2Cc1ccc(F)cc1 | - | - | - | - | - | -
Cc1cc2c(s1)c1cnn(Cc3ccc(S(C)(=O)=O)cc3)c(=O)c1n2C | . | . | . | - | . | -
COc1cc2c(cc1OC)/C(=C/C(C)=O)OC2 | . | . | - | . | . | .
Cc1cccc(COC[C@H](Cc2ccccc2)N2CCN(C(=O)c3ccc(C(F)(F)F)cc3)CCC2=O)c1 | . | . | - | . | . | .
CCOC(=O)c1cc(CC)sc1NC(=O)c1cc(OCC)c(OCC)c(OCC)c1 | 2.8µM | 8.3µM | - | - | 5.9µM | -
O=C(Nc1cccc(Cl)c1)N1CCCCCC1 | - | - | - | 15 | ? | -
COc1cc(SC)ccc1C(=O)Nc1c(Cl)cncc1Cl | ? | - | ? | - | - | -
CCCCSc1nnc(-c2ccc(NC(C)=O)cc2)n1C | - | - | - | - | 7.38µM | -
CCOC(=O)N1CCN(C(=O)CSCC(=O)Nc2nc(-c3cccs3)cs2)CC1 | 13µM | - | - | - | - | -
O=C(Cn1ccc(NC(=O)OCc2ccccc2)nc1=O)NCCN1CCOCC1 | - | - | - | . | - | .
CN(Cc1ccc(Cl)cc1Cl)C(=O)CNC(=O)c1ccc2c(c1)OCO2 | - | 10µM | - | . | 12µM | .
Cc1occc1C(=O)Nc1cc(S(=O)(=O)N2CCOCC2)ccc1OC(C)C | - | ? | - | . | ? | .
CCOC(=O)C1=C(N)N(c2cc(S(=O)(=O)N3CCOCC3)ccc2Cl)C(=O)C1 | - | - | - | - | ? | -
Cc1ncc([N+](=O)[O-])n1CCOC(=O)NC(Nc1ccc(F)cc1)C(Cl)(Cl)Cl (centres undefined) | - | 8.3µM | - | - | 6.6µM | -
CC(=O)N1CCN(c2ccc(NCc3ccc(F)cc3)cc2)CC1 | ? | . | - | - | - | -
COc1ccc(N(C(=O)c2cnccn2)C(C(=O)NC2CCCCC2)c2cc(OC)c(OC)c(OC)c2)cc1 (centres undefined) | - | ? | - | - | - | -
COc1ccc(S(=O)(=O)N2C[C@@H](O)COC[C@@H]3O[C@H](CC(=O)NCCCN4CCOCC4)CC[C@H]32)cc1 | . | . | -74.2 | . | . | .
O=Cc1c(NCc2ccc(F)cc2)c2ccccc2[nH]c1=O | - | - | - | - | 10µM | -
COC(=O)c1ccccc1NC(=O)Cc1nc(-c2ccc(OC)cc2)no1 | . | . | - | . | . | .
CCOc1cc2c(cc1OCC)C(c1ccccc1)N(c1ccccc1)C(=O)C2 (centres undefined) | ? | ? | - | - | 4.1µM | -
SMILES | HCV inhibitor | Pf growth 48h | HCMV antiviral | Cycloheximide cs | Pf growth 96h | Shiga inhibitor
O=C(O)c1ccc(-c2nc(-c3ccccc3)c(-c3cccs3)[nH]2)cc1 | - | ? | - | - | - | -
COc1ccc(CNC(=S)Nc2ccccc2-c2ccccc2)cc1 | . | ? | . | - | 8.28µM | -
CC(C)CN1CCN(Cc2cnc(-c3ccc(Cl)cc3)nc2)CC1CCO (centres undefined) | ? | - | - | 13 | ? | -
CC1CCN(c2ccccc2NC(=O)c2cc([N+](=O)[O-])ccc2N2CCOCC2)CC1 | ? | ? | -93 | - | ? | -
CC(C(=O)N1c2ccccc2CC1C)N1CCN(S(=O)(=O)c2ccccc2F)CC1 (centres undefined) | - | 13µM | - | . | ? | .
COc1ccc(C(=O)/C=C/c2cn(CC(O)CN3CCc4ccccc43)c3ccccc23)cc1 (centres undefined) | . | . | - | . | . | .
Nc1nc(CN2CCN(c3ccccc3F)CC2)nc(Nc2ccccc2)n1 | - | ? | - | - | ? | -
COc1ccc(Cc2nc(-c3ccccc3)no2)cc1 | - | - | - | 35.9 | - | 41.8
CCOC(=O)C1CCCN(C(=O)COc2ccc(C(C)(C)C)cc2)CC1 (centres undefined) | . | . | - | . | . | .
CCc1nn(C(CC)C(=O)NCc2cccc(OC)c2)c(=O)c2cc3occc3n12 (centres undefined) | ? | - | ? | - | - | -
CCOc1ccccc1Nc1nnc(SCC(=O)Nc2cccc(S(=O)(=O)NC3=NCCCCC3)c2)s1 | ? | ? | - | - | 9.3µM | -
CC(Oc1ccc(F)cc1F)C(=O)NNC(=S)NCC1CCCO1 (centres undefined) | - | ? | - | - | ? | -
COC(=O)NNC(=O)C(C)Oc1ccc(Cl)cc1Cl (centres undefined) | ? | - | - | - | . | -
NC1=NC(c2cccnc2)n2c(nc3ccccc32)N1 (centres undefined) | - | - | - | - | - | -
COc1ccc(-c2cc(C(F)F)n3ncc(C(=O)Nc4cc(C)on4)c3n2)cc1 | - | 4.1µM | - | 28 | - | -
COC(=O)c1ccc2nc(-c3ccc(Cl)cc3)c(Cc3ccccc3)n2c1 | . | . | - | . | . | .
O=C(NCCCN1CCCC1=O)Nc1ccc(F)c(Cl)c1 | - | - | - | 47 | - | -
CCCCOc1ccc(CN(C)c2ncnc(N)n2)cc1 | - | - | - | 15.1 | - | 32.5
Cn1nccc1C(=O)N(CCN1CCCCC1)CC1CCCN(C2CCCC2)C1 (centres undefined) | 14µM | - | - | 23 | - | -
Cc1ccc(NCc2ccccc2O)c(C)c1 | - | - | ? | 19.8 | - | 48.0
Cc1ccc(Cl)cc1Nc1nc(-c2sc(NC(=O)c3ccco3)nc2C)cs1 | 8.9µM | ? | ? | - | 9.3µM | -
CN(C)C(=O)CCc1nc(-c2ccc(C(C)(C)C)cc2)no1 | - | - | - | 44 | - | 123
O=C(CSc1nnc(-c2ccccc2O)o1)N1CCc2ccccc2C1 | ? | . | - | - | - | -
COc1cccc(-c2noc(-c3cccnc3)n2)c1 | - | - | - | 33.6 | ? | 68.4
CCCCCCCCCCCCCCCC[N+](C)(C)CCN(Cc1ccc(OC)cc1)c1ncccn1 | 2.8µM | 3.7µM | . | . | 1.9µM | .
SMILES | HCV inhibitor | Pf growth 48h | HCMV antiviral | Cycloheximide cs | Pf growth 96h | Shiga inhibitor
CC(=O)c1ccc(NC(=O)c2cc3sccc3n2Cc2ccc(F)cc2)cc1 | . | . | - | . | . | .
CC(=O)Nc1ccc(S(=O)(=O)Nc2ccc3c(c2)CCC3)cc1 | ? | - | -60.2 | - | - | -
Cc1cccn2c(=O)cc(COc3ccc(NC(=O)COc4ccc(F)cc4)cc3)nc12 | . | . | - | . | . | .
CCc1c(C(=O)NNC(=S)NCc2ccccc2)csc1C | - | - | - | - | - | -
Cc1nc(Cl)c(C(=O)NC(=O)NCc2ccccc2)c(C)c1Cl | - | - | - | - | 13.1µM | -
O=c1c2ccccc2nc(COc2ccccc2)n1/N=C/c1cn[nH]c1-c1ccccc1 | ? | ? | - | - | 10.4µM | 43.9
O=C(Nc1ccc(N2CCC(c3ccccc3)C2)c(C(=O)O)c1)c1ccc(Cl)cc1 (centres undefined) | . | . | - | . | . | .
